Several values for one entry are separate records, joined by “and”; a condition that tells them apart may be missing. Equal entries are not always repeated. Out of some 5,500 compounds screened, about 2,000 (36%) were called active. Not shown: some 18% with an inconclusive outcome. No stated cut-off is given here; in the data, active means normalized growth mostly below about 0.91 (no sharp cut-off); inconclusive means no clear call, values can overlap the other calls; inactive means mostly above about 0.92. This is one part of the list.
Test: chemical genetic growth profiling, strain panel (AID 1159580);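 further: tested at 20 µM; growth read once vehicle control cultures reached saturation at 30 °C; 1 = growth at the plate median or of vehicle wells; lower values mean less growth of the strain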
Details: S. cerevisiae deletion strains, growth OD

Measured: normalized growth

CCn1cc(C(=O)O)c(=O)c2cc(F)c(N3CCNCC3)nc21
inactive: locus YAL013W, strain DEP1, hits give low values 1.01 | locus YAL021C, strain ccr4, hits give low values 0.939 | locus YAL026C, strain drs2, hits give low values 0.985 | locus YAL030W, strain snc1, hits give low values 0.982 | locus YBL061C, strain skt5, hits give low values 0.991 | locus YBR009C, strain hhf1, hits give low values 0.992 | locus YBR021W, strain FUR4, hits give low values 1.01 | locus YBR023C, strain chs3, hits give low values 0.983 | locus YBR171W, strain sec66, hits give low values 0.984 | locus YBR229C, strain ROT2, hits give low values 1.01 | locus YBR231C, strain swc5, hits give low values 0.998 | locus YBR279W, strain paf1, hits give low values 0.982 | locus YCL011C, strain gbp2, hits give low values 0.987 | locus YCL016C, strain dcc1, hits give low values 0.986 | locus YCL029C, strain bik1, hits give low values 1 | locus YCL061C, strain MRC1, hits give low values 0.987 | locus YCL069W, strain vba3, hits give low values 0.97 | locus YCR088W, strain abp1, hits give low values 0.982 | locus YDL005C, strain med2, hits give low values 0.978 | locus YDL035C, strain GPR1, hits give low values 1.02 | locus YDL040C, strain nat1, hits give low values 0.983 | locus YDL074C, strain BRE1, hits give low values 1 | locus YDL101C, strain DUN1, hits give low values 1.01 | locus YDL134C, strain PPH21, hits give low values 1.03 | locus YDL185W, strain tfp1, hits give low values 1.03 | locus YDL192W, strain arf1, hits give low values 1.02 | locus YDR001C, strain nth1, hits give low values 0.978 | locus YDR069C, strain doa4, hits give low values 0.982 | locus YDR101C, strain arx1, hits give low values 1 | locus YDR137W, strain rgp1, hits give low values 0.939 | locus YDR159W, strain sac3, hits give low values 0.962 | locus YDR162C, strain NBP2, hits give low values 1.02 | locus YDR195W, strain ref2 0.97 | locus YDR297W, strain sur2, hits give low values 0.971 | locus YDR318W, strain mcm21, hits give low values 1.02 | locus YDR334W, strain swr1, hits give low values 0.974 | locus YDR335W, strain msn5, hits give low values 0.979 | locus YDR388W, hits give low values 1.01 | locus YDR392W, strain spt3, hits give low values 0.946 | locus YDR502C, strain sam2, hits give low values 1.01 | locus YEL003W, strain gim4, hits give low values 0.985 | locus YEL037C, strain rad23, hits give low values 0.975 | locus YEL061C, strain CIN8 (second series), hits give low values 0.979 | locus YEL061C, strain CIN8, hits give low values 1.01 | locus YER015W, strain faa2, hits give low values 0.982 | locus YER016W, strain bim1, hits give low values 0.984 | locus YER110C, hits give low values 1.02 | locus YER111C, strain swi4, hits give low values 0.985 | locus YER155C, strain BEM2 (second series), hits give low values 0.956 | locus YER155C, strain BEM2, hits give low values 1.01 | locus YER167W, strain BCK2, hits give low values 1.03 | locus YFR010W, strain ubp6, hits give low values 0.984 | locus YGL078C, strain dbp3, hits give low values 1.01 | locus YGL086W, strain mad1, hits give low values 1.01 | locus YGL167C, strain pmr1, hits give low values 0.976 | locus YGL173C, strain kem1, hits give low values 0.98 | locus YGL227W, strain vid30, hits give low values 0.987 | locus YGL240W, strain doc1, hits give low values 0.975 | locus YGL248W, strain PDE1, hits give low values 1.01 | locus YGL253W, strain hxk2, hits give low values 0.994 | locus YGR135W, strain pre9, hits give low values 1.03 | locus YGR252W, strain gcn5, hits give low values 1.01 | locus YHR013C, strain ard1, hits give low values 0.966 | locus YHR027C, strain rpn1, hits give low values 0.994 | locus YHR030C, strain SLT2, hits give low values 1.01 | locus YHR079C, strain IRE1 (second series), hits give low values 1.01 | locus YHR079C, strain IRE1, hits give low values 1.03 | locus YHR094C, strain hxt1, hits give low values 1.02 | locus YHR129C, strain ARP1, hits give low values 1.01 | locus YHR142W, strain chs7, hits give low values 0.984 | locus YHR200W, strain rpn10, hits give low values 1.01 | locus YIL066C, strain RNR3, hits give low values 1.02 | locus YIL073C, strain SPO22, hits give low values 1.08 | locus YIL125W, strain kgd1, hits give low values 1.01 | locus YIR030C, strain dcg1, hits give low values 1.01 | locus YJL092W, strain hpr5, hits give low values 0.991 | locus YJL095W, strain BCK1 (second series), hits give low values 0.985 | locus YJL095W, strain BCK1, hits give low values 1 and 1.04 | locus YJL115W, strain asf1, hits give low values 0.963 | locus YJL129C, strain trk1, hits give low values 0.943 | locus YJL134W, strain LCB3, hits give low values 1 | locus YJL154C, strain vps35, hits give low values 0.961 | locus YJL164C, strain tpk1, hits give low values 0.992 | locus YJL166W, strain qcr8, hits give low values 0.981 | locus YJL168C, strain set2, hits give low values 1.01 | locus YJL187C, strain SWE1 (second series), hits give low values 1 | locus YJL187C, strain SWE1, hits give low values 0.981 | locus YJR043C, strain POL32, hits give low values 0.992
